Screening data: PubChem, Broad Institute
A selection follows.
aSyn 5UTR act – Activators via SNCA 5'UTR binding, MLPCN; hit rate 7.1% among 300,000; alpha-synuclein 5'UTR reporter, activators screen; AID 1814; activity score, % (tested at 7.5 µM), hits read low; in the data active means activity score below about -60%
Each line names hits and unclear results; the compound was inactive in the other large screens.

COc1ccc(Cc2nc(-c3ccccn3)no2)cc1	aSyn 5UTR act -120.4
COc1ccc(NC(=O)/C=C/c2cccc(F)c2)cn1	aSyn 5UTR act -196.1
c1ccc2[nH]c(-c3ccc4c(c3)OCO4)nc2c1	none
Cc1cc(C(=O)N/N=C/c2cc(Cl)cc([N+](=O)[O-])c2O)c2ccccc2n1	aSyn 5UTR act -63
Cc1ccc(C(=O)Nc2ncc(Cc3ccc(SC(F)F)cc3)s2)cc1	aSyn 5UTR act -163
COc1ccccc1C(=O)NNC(=S)Nc1ccccc1	aSyn 5UTR act -107.1
N#Cc1ccc(-c2ccc(OCC3CNC(=O)O3)cc2)cc1 (configuration not stated)	aSyn 5UTR act -74.7
C=CCOc1ccc(/C(O)=C2/C(=O)C(=O)N(CCCn3ccnc3)C2c2cccs2)cc1 (configuration not stated)	aSyn 5UTR act -82
O=C(c1cc(-c2ccc(Cl)cc2)on1)N1CCCCCC1	aSyn 5UTR act -147.7
O=[N+]([O-])c1cc(Cl)ccc1-c1nc(-c2ccccc2)no1	aSyn 5UTR act -181.1
c1ccc(Cc2nc(-c3ccccn3)no2)cc1	aSyn 5UTR act -98.2
COc1ccc2c(c1)CC/C(=C\C=C\c1ccccc1OC)C2=O	aSyn 5UTR act -134
CC(/C=N/NC(=O)Cc1cccn1C)=C\c1ccccc1	aSyn 5UTR act -118
Cc1ccc(NC(=O)Nc2cc(S(C)(=O)=O)ccc2Cl)cc1	aSyn 5UTR act -77
COc1ccc(CNc2ccc([N+](=O)[O-])cn2)cc1	aSyn 5UTR act -137
O=C(Cc1sc(Nc2ccccc2)nc1-c1ccccc1)NCc1ccccc1	aSyn 5UTR act -123
Cc1ccc2nc(NC(=O)COC(=O)c3ccco3)sc2c1	aSyn 5UTR act -97
Nc1c(C(=O)c2ccc(Cl)cc2)oc2ccccc12	aSyn 5UTR act -111
O=C(c1cccs1)N(C(=O)c1cccs1)c1ccc(Br)cn1	aSyn 5UTR act -144
CC(=O)c1cccc(NC(=O)c2cnn(-c3ccccc3)c2C)c1	aSyn 5UTR act -181.0
COc1cccc(NC(=O)Nc2ccc3nsnc3c2)c1	aSyn 5UTR act -183
CCOc1cc(C(=O)N/N=C/C(Br)=C/c2ccccc2)cc(OCC)c1OCC	none
COC(=O)c1ccc(NC(=O)Cc2ccccc2)cc1	aSyn 5UTR act -123
CCOC(=O)c1oc2ccccc2c1N	aSyn 5UTR act -90.0
COc1cc(/C=C2\CC(C(C)(C)C)C/C(=C\c3cc(OC)c(OC)c(OC)c3)C2=O)cc(OC)c1OC (configuration not stated)	none
O=C(Nc1ccc(C(F)(F)F)cc1)c1ccc2ncsc2c1	aSyn 5UTR act -167
CCCc1noc(-c2ccc(-c3ccccc3)cc2)n1	aSyn 5UTR act -112.2
Cc1ccc(C(=O)Nc2cccc(C(=O)O)c2)cc1	none
FC(F)(F)c1cc(-c2ccco2)nc(NCCc2ccccc2)n1	aSyn 5UTR act -92
Cn1cnnc1Sc1ccc(/C=C/C(=O)c2ccc(O)cc2)cc1[N+](=O)[O-]	aSyn 5UTR act -111
Cc1ccc(O)c(/C=N/NC(=O)Cc2ccc(Cl)cc2)c1	none
COc1ccc(Nc2cccc3ccccc23)cc1	aSyn 5UTR act -72.4
COc1ccc(Cc2nc(-c3ccccc3)no2)cc1	aSyn 5UTR act -175.7
CC(C)N1CC(O)=C(c2nc3ccccc3[nH]2)C1=N	aSyn 5UTR act -74.2
CN(C)C(=O)c1cc(C(=O)c2ccc(F)cc2Cl)c[nH]1	aSyn 5UTR act -93
COc1ccc2cc(C(=O)N(C)Cc3ccccc3)[nH]c2c1	aSyn 5UTR act -86
C(#Cc1ccccc1)Cn1nnc2ccccc21	aSyn 5UTR act -98
Cc1cc(NC(=O)c2cncc(Br)c2)ccc1NC(=O)c1cc2ccccc2o1	none
CCn1c(O)c(/C=C2\C=Nc3ccccc32)sc1=O	aSyn 5UTR act -244.7
O=c1oc2ccccc2cc1-c1csc(NN=C2CCCCC2)n1	aSyn 5UTR act -122
Nc1nonc1-n1nnc(C(=O)N/N=C/c2ccc(OCc3ccccc3F)cc2)c1CN1CCCCC1	aSyn 5UTR act -111.3
Cc1ccc(-n2cc(CN3CCC(CO)(Cc4ccccc4)CC3)cn2)cc1	aSyn 5UTR act -107.8
COc1ccc(Cn2c(/C=C/c3ccccc3)nc3ccccc32)cc1	aSyn 5UTR act -202
N/C(=N\OC(=O)c1ccco1)c1ccc(Cl)cc1	aSyn 5UTR act -210
S=C(Nc1ccc2c(c1)OCCO2)Nc1ccc2c(c1)OCO2	aSyn 5UTR act -75
C(=C\c1ccccc1)/C=N/Nc1nc2ccccc2s1	aSyn 5UTR act -191.2
O=C(Nc1ccc2nn(-c3ccccc3)nc2c1)c1ccc2c(c1)OCCO2	aSyn 5UTR act -82
NC(=NCc1ccco1)NC(=O)c1ccc(Cl)cc1	aSyn 5UTR act -127.7
O=C(/C=C/c1cccs1)NCc1ccccc1	aSyn 5UTR act -109.5
Cc1nnc(NC(=O)c2cccc(Br)c2)s1	aSyn 5UTR act -96
O=C1CCCc2c1sc1nc3n(c(=O)c21)CCCCC3	aSyn 5UTR act -107
O=C(NCc1cccnc1)/C(=C\c1ccc(-c2ccc(Br)cc2)o1)S(=O)(=O)c1ccccc1	aSyn 5UTR act -138
N#CC1=C(SCC(=O)Nc2ccccc2)NC(=O)CC1c1ccco1 (configuration not stated)	aSyn 5UTR act -140.9
